SMN2 splice enh: increases expression of the SMN2 splice variant | HEK293 SMN2-luciferase splicing reporter, luminescence, 30-36 h | Potency, µM (titrated, usually from 46.1 µM), actives largely listed as activators | hit rate 2.8% among 210,000 | AID 1458; note: nearly all actives have a fitted effect of over 55% in size
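HEK293 cells carry an SMN2 minigene-luciferase reporter in which exon 7 inclusion puts luciferase in frame. Cells were seeded at 2000 cells/well, attached for 10-12 hours, then exposed to compounds for 30-36 hours at 37C before ONE-Glo luminescence.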
NPC1 prom act: activates the NPC1 promoter; Huh7 NPC1 promoter luciferase reporter, 24 h; Potency, µM (highest dose often 9.22 µM), most hits filed as activators; hit rate 2.4% among 320,000; note: nearly all actives have a fitted effect of over 60% in size
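Huh7 reporter cells (NPC1 promoter driving luciferase) are dosed with compound for 24 h at 37 °C, 5% CO2; luciferase detection reagent is then added and luminescence measured after 10 min at ambient temperature.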
FLuc counter: firefly luciferase modulation, counter-screen for miR-21 project; P08659; purified FLuc, Km substrates, luminescence inhibition; Potency, µM (titrated, usually from 57.5 µM), most hits filed as inhibitors; hit rate 6.9% among 360,000; AID 588342; note: nearly all actives have a fitted effect of over 55% in size
Target sequence (P08659 whole entry, looked up): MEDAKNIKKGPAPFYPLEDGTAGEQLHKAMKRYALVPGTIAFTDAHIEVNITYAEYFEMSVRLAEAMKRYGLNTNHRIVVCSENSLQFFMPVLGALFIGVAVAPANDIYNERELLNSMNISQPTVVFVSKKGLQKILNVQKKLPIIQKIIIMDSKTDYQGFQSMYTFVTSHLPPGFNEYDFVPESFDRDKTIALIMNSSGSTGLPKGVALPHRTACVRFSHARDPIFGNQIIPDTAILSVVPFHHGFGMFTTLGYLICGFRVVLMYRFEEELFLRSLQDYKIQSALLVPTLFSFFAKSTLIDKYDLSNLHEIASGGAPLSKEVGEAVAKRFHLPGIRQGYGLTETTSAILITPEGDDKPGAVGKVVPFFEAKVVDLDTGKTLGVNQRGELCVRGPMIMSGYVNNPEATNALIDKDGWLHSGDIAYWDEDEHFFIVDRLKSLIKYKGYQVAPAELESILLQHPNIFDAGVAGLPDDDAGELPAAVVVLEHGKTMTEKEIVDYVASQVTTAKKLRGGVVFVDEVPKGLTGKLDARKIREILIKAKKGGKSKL
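Purified P. pyralis luciferase, 10 nM final, with Km-level 10 uM D-luciferin and 10 uM ATP in 50 mM Tris acetate pH 7.5, 10 mM Mg acetate, 0.01% Tween-20, 0.05% BSA; 6-point qHTS titration about 60 µM downward; luminescence read.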
ELG1 genotoxic: inducers of genotoxicity in HEK293T ELG1-luciferase cells | HEK293T ELG1-luciferase reporter, luminescence, 16 h | Potency, µM (titrated, usually from 46 µM), usual class: activators | hit rate 1.3% among 330,000 | AID 504466; note: nearly all actives have a fitted effect of over 60% in size
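After overnight (16 hr) compound treatment at 37 °C, ELG1-luciferase HEK293T cells were lysed with ONE-Glo; luminescence quantified 30 min later at room temperature.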
Rab9 prom act: activators of Rab9 promoter. Huh7 Rab9 promoter-luciferase reporter, luminescence, 24 h. Potency, µM (titrated, usually from 9.22 µM), hits mostly activators. hit rate 2.8% among 320,000. AID 485297; note: nearly all actives have a fitted effect of over 60% in size
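Using Huh7 cells stably transfected with Rab9 promoter–luciferase, compounds were incubated 24 h at 37 °C, 5% CO2; luciferase luminescence was read 10 min after reagent addition.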
Numbers stand for hits; . = inactive; ? = inconclusive; / = no result shown; [ ] = remark or other dose. The list is not random: actives were taken first. Their share in the collection is about 7.4%. Calls come from the whole dose curve; as a rule, active = well fitted curve in the direction sought with a large enough effect; inconclusive = small, poorly fitted or top-dose-only effect, or another doubt; inactive = no such curve, though single readings can be large; an effect the other way counts as inactive or inconclusive.

SMILES | SMN2 splice enh | NPC1 prom act | FLuc counter | ELG1 genotoxic | Rab9 prom act
Cc1nc2ccc(NC(=O)N(C)c3ccccc3)cc2s1 | 22.4µM | ? | 13.5µM | ? | ?
O=C(c1cnccn1)N1CCC2(CCCN(c3ccc(-c4ccccc4)cc3)C2)CC1 | 4µM | / | / | / | /
O=C(CCS(=O)(=O)c1cccs1)Nc1ccc(C(=O)Nc2ccccc2F)cc1 | ? | / | . | / | /
CCOC(=O)Cc1csc(NC(=O)COc2ccc(C)cc2)n1 | / | . | 13µM | . | .
COC(=O)C(Cc1c[nH]c2ccccc12)NC(=O)COc1ccc(Cl)cc1Cl (configuration not stated) | . | / | ? | / | /
Cc1[nH]n(C(N)=S)c(=O)c1N=Nc1cc(-c2ccc(Br)cc2)[nH]n1 | ? | . | 1.7µM | . | ?
CCOc1ccc(OCc2ccc(C(=O)Nc3cc(OC)c(OC)c(OC)c3)o2)cc1 | . | / | . | / | /
COc1cc(OC)c(NC(=O)Nc2nnc(N(C)C3CCCCC3)s2)cc1Cl | / | / | . | / | /
CC1CCN(S(=O)(=O)c2ccc3c(c2)c(=O)c(C(=O)NCc2ccc(Cl)cc2)cn3C)CC1 | . | / | . | / | /
O=C(NC12CC3CC(CC(C3)C1)C2)c1ccc(-c2ccc(Br)cc2)o1 | 16µM | ? | 4.8µM | ? | ?
O=C(Nc1nc2ccccc2[nH]1)c1ccccc1OC(F)F | / | 0.79µM | 0.95µM | ? | 0.5µM
COc1ccc(CCNC(=O)COC(=O)/C=C/c2ccc3c(c2)OCO3)cc1 | / | / | / | . | /
CCOc1ccc(-c2ccc(SCC)nn2)cc1 | 4.5µM | 0.71µM | 1.2µM | 1.2µM | 0.63µM
CC(Cc1ccccc1)C(=O)NCC1CC1 (configuration not stated) | . | / | / | / | /
Cc1ccc(NC(=O)COC(=O)c2ccco2)cc1 | / | . | 17µM | . | .
COc1cccc(C(=O)/C=C/c2ccc(N3CCCCC3)c([N+](=O)[O-])c2)c1 | . | . | 8.5µM | . | .
Cc1cc(C)c(C#N)c(SCC(=O)Nc2ccccc2C(N)=O)n1 | 12.6µM | 2µM | 12µM | ? | 1.26µM
CS(=O)(=O)N1CCN(c2nc(-c3ccccc3)cs2)CC1 | . | . | ? | ? | .
COc1ccc(-n2ncc3c(NCCN4CCOCC4)ncnc32)cc1 | . | . | 15µM | 15µM | ?
O=[N+]([O-])c1ccc(/C=C/c2nc3ccc([N+](=O)[O-])cc3[nH]2)cc1 | / | . | ? | . | .
CCCc1cc2c(=O)c(-c3ccccn3)c(C)oc2cc1O | . | . | ? | . | .
Cc1ccc2c(c1)N(C(=O)CCC(=O)NCc1cccs1)CCO2 | / | / | . | / | /
O=C(CNC(=O)c1ccccn1)N=Nc1c(O)[nH]c2ccccc12 | / | . | 15µM | . | .
O=C(NCc1cccnc1)Nc1cccc(Cl)c1 | / | . | . | . | .
CCCc1cc(=O)[nH]c2nnc(SCC(=O)Nc3ccc(C(C)=O)cc3)n12 | / | . | . | . | .
SMILES | SMN2 splice enh | NPC1 prom act | FLuc counter | ELG1 genotoxic | Rab9 prom act
Cc1ccc(C)c(NC(=O)CCC(=O)N/N=C/c2ccc3c(c2)OCO3)c1 | / | . | 11µM | . | .
O=C(c1ccc2nc(N3CCCCC3)sc2c1)N1CCN(Cc2ccc3c(c2)OCO3)CC1 | . | . | . | 23.1µM | .
CCOc1ccccc1C(=O)NCc1ccc2c(c1)CCN2C(=O)c1ccccc1 | / | / | . | / | /
O=C(CC(=O)Nc1ccccn1)Nc1ccccn1 | . | . | . | . | .
O=C(NCCO)C(=O)Nc1c2c(nn1-c1ccc(F)cc1)CSC2 | / | / | . | / | /
CCCCCn1c(=O)[nH]c2cc(C(=O)N3CCN(c4cccc(C(F)(F)F)c4)CC3)ccc2c1=O | . | / | . | / | /
CCN(CC)C(=O)c1sc(NC(=O)c2cccc([N+](=O)[O-])c2)c(C#N)c1C | . | . | 24µM | . | .
Cc1ccc(C)c(N=Nc2ccc(O)c3ncccc23)c1 | . | ? | 10.7µM | ? | .
CCOc1ccc(-c2nnc(SCC(=O)Nc3cccc(Cl)c3C)o2)cc1 | / | / | 13µM | / | /
CS(=O)(=O)c1cnc2c(S(=O)(=O)c3ccccc3)cnn2c1N | . | . | . | . | .
CCOC(=O)C1=C(C)NC(C)=C(C(=O)OCC)C1/C=C/c1ccccc1 | . | . | . | ? | .
COc1ccc(-c2nc(SCC(=O)Nc3cccc(S(N)(=O)=O)c3)n[nH]2)cc1 | / | . | 1.7µM | . | .
N#C/C(=C\c1ccc(N2CCOCC2)o1)C(=O)NCCc1ccccc1 | . | . | 27µM | . | .
COc1ccc(N2CCN(Cc3nc4ccsc4c(=O)[nH]3)CC2)cc1 | . | . | . | . | .
COc1ccc(C2CC(C)(c3ccc(OC)cc3OC)Nc3ccccc3N2)c(OC)c1 (configuration not stated) | / | 2.8µM | 7.6µM | 8.2µM | 1.1µM
Cc1cccc(OCC(=O)Nc2cccc(O)c2)c1 | . | . | 17µM | 10µM | .
C=CCC(C)(O)C(=O)OCC (configuration not stated) | . | / | / | / | /
COc1ccccc1NC(=O)Nc1ccc(Br)cn1 | . | . | . | . | .
CC(C)(C)C1CCC(=O)N(CCSc2ccccc2)CC1 (configuration not stated) | / | 2.51µM | 7.57µM | ? | 3.16µM
O=C(N/N=C/c1cccs1)c1cnccn1 | . | . | ? | . | .
Cc1ccc2c(ccn3cc4c(c(=O)n(C)c(=O)n4C)c23)c1 | . | . | 2.7µM | ? | .
O=C(N/N=C/c1ccc(Cl)cc1Cl)c1n[nH]c2c1CCCC2 | 14µM | . | ? | ? | .
O=C(NCc1ccccc1Cl)c1ccccc1NC(=O)c1nsc2ccccc12 | / | / | 16.9µM | / | /
Cc1cccc(NC(=O)/C(C#N)=C/c2ccc[nH]2)c1C | / | ? | . | ? | 4µM
COc1ccc(Nc2ncnc3sc(-c4ccccc4)cc23)cc1 | . | . | ? | . | .
SMILES | SMN2 splice enh | NPC1 prom act | FLuc counter | ELG1 genotoxic | Rab9 prom act
COc1ccccc1NS(=O)(=O)c1cccc(C(=O)N/N=C/c2ccc3c(c2)OCCO3)c1 | . | . | 11µM | . | .
CCn1c(SCC(=O)N/N=C/C(C)=C\c2ccco2)nnc1-c1ccccc1 | . | . | 13µM | . | .
Cc1ccc(OCc2ccc(C(=O)O)o2)c([N+](=O)[O-])c1 | ? | ? | 27µM | . | ?
NC(=O)c1cccnc1Oc1ccc(Cl)cc1Cl | / | . | . | . | .
O=C(Nc1ncc(Cc2cccc(Cl)c2)s1)C1=NCCN1 | . | . | . | . | .
COC(=O)c1cc2c(cc1NC(=O)c1c(C)nn(-c3ccc(C)cc3)c1-n1cccc1)OCO2 | / | / | . | / | /
Cc1ccc(NC(=O)c2sc3nc(-c4cccs4)ccc3c2N)cc1F | . | / | . | / | /
O=C(Cn1c(=O)sc2ccccc21)NCc1ccccn1 | 11µM | . | ? | 18µM | .
CCc1cccc(NC(=O)CCc2nc3cccnc3n2Cc2ccc(OC)cc2)c1 | . | / | . | / | /
O=C(Nc1ccc(C(=O)N2CCN(c3ccc(Cl)cc3)CC2)cc1)c1nsc2ccccc12 | / | / | 1.1µM | / | /
COc1ccc(C(=O)NCc2ccccc2OC)cc1 | . | . | . | . | .
O=C(c1cc(COc2cccc(C(F)(F)F)c2)on1)N1C[C@@H]2CCC[C@H]1C2 | / | . | 24µM | ? | ?
COc1ccccc1NC(=O)Nc1sccc1-c1nc2ccccc2s1 | / | . | ? | . | .
